Measured values published in PubChem BioAssay AID1159580 (chemical genetic matrix, 2015).
Where “and” joins values, the source holds several entries; their conditions need not be identical. Identical values can stand only once. About 2,000 (36%) of roughly 5,500 compounds were called active. Another 18% or so got no clear call; they are omitted. No stated cut-off is given here; in the data, active means normalized growth mostly below about 0.91 (no sharp cut-off); inconclusive means no clear call, values can overlap the other calls; inactive means mostly above about 0.92. This is one part of the list.

Test: chemical genetic growth profiling, strain panel (AID 1159580);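 further: tested at 20 µM; growth read once vehicle control cultures reached saturation at 30 °C; 1 = growth at the plate median or of vehicle wells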
Conditions: S. cerevisiae deletion strains, growth OD

Measured: normalized growth

Oc1ccc(Cl)cc1
inactive: locus YAL013W, strain DEP1, stronger effect = lower value 0.992 | locus YAL021C, strain ccr4, stronger effect = lower value 1.01 | locus YAL026C, strain drs2, stronger effect = lower value 1.03 | locus YAL030W, strain snc1, stronger effect = lower value 1.01 | locus YBL061C, strain skt5, stronger effect = lower value 1.01 | locus YBR009C, strain hhf1, stronger effect = lower value 1.01 | locus YBR021W, strain FUR4, stronger effect = lower value 0.971 | locus YBR023C, strain chs3, stronger effect = lower value 1.01 | locus YBR171W, strain sec66, stronger effect = lower value 1.02 | locus YBR229C, strain ROT2, stronger effect = lower value 0.986 | locus YBR231C, strain swc5, stronger effect = lower value 1 | locus YBR279W, strain paf1, stronger effect = lower value 1.01 | locus YCL011C, strain gbp2, stronger effect = lower value 1.01 | locus YCL016C, strain dcc1, stronger effect = lower value 1.02 | locus YCL029C, strain bik1, stronger effect = lower value 0.976 | locus YCL061C, strain MRC1, stronger effect = lower value 1.02 | locus YCL069W, strain vba3, stronger effect = lower value 1.01 | locus YCR088W, strain abp1, stronger effect = lower value 1.01 | locus YDL005C, strain med2, stronger effect = lower value 1.01 | locus YDL035C, strain GPR1, stronger effect = lower value 0.987 | locus YDL040C, strain nat1, stronger effect = lower value 1.01 | locus YDL074C, strain BRE1, stronger effect = lower value 1.01 | locus YDL101C, strain DUN1, stronger effect = lower value 0.985 | locus YDL134C, strain PPH21, stronger effect = lower value 0.975 | locus YDL185W, strain tfp1, stronger effect = lower value 0.98 | locus YDL192W, strain arf1, stronger effect = lower value 0.977 | locus YDR001C, strain nth1, stronger effect = lower value 1.01 | locus YDR069C, strain doa4, stronger effect = lower value 0.992 | locus YDR101C, strain arx1, stronger effect = lower value 0.973 | locus YDR137W, strain rgp1, stronger effect = lower value 1.04 | locus YDR159W, strain sac3, stronger effect = lower value 0.981 | locus YDR162C, strain NBP2, stronger effect = lower value 0.995 | locus YDR195W, strain ref2 1.02 | locus YDR297W, strain sur2, stronger effect = lower value 1.01 | locus YDR318W, strain mcm21, stronger effect = lower value 0.977 | locus YDR334W, strain swr1, stronger effect = lower value 1.01 | locus YDR335W, strain msn5, stronger effect = lower value 1 | locus YDR388W, stronger effect = lower value 0.962 | locus YDR392W, strain spt3, stronger effect = lower value 0.956 | locus YDR502C, strain sam2, stronger effect = lower value 0.979 | locus YEL003W, strain gim4, stronger effect = lower value 1.01 | locus YEL037C, strain rad23, stronger effect = lower value 1.01 | locus YEL061C, strain CIN8 (second series), stronger effect = lower value 1.01 | locus YEL061C, strain CIN8, stronger effect = lower value 0.993 | locus YER015W, strain faa2, stronger effect = lower value 1.01 | locus YER016W, strain bim1, stronger effect = lower value 0.997 | locus YER110C, stronger effect = lower value 0.973 | locus YER111C, strain swi4, stronger effect = lower value 1.01 | locus YER155C, strain BEM2 (second series), stronger effect = lower value 1.02 | locus YER155C, strain BEM2, stronger effect = lower value 0.987 | locus YER167W, strain BCK2, stronger effect = lower value 0.984 | locus YFR010W, strain ubp6, stronger effect = lower value 1 | locus YGL078C, strain dbp3, stronger effect = lower value 0.978 | locus YGL086W, strain mad1, stronger effect = lower value 1 | locus YGL167C, strain pmr1, stronger effect = lower value 1 | locus YGL173C, strain kem1, stronger effect = lower value 1 | locus YGL227W, strain vid30, stronger effect = lower value 1.01 | locus YGL240W, strain doc1, stronger effect = lower value 1 | locus YGL248W, strain PDE1, stronger effect = lower value 0.991 | locus YGL253W, strain hxk2, stronger effect = lower value 1.02 | locus YGR135W, strain pre9, stronger effect = lower value 0.978 | locus YGR229C, strain SMI1, stronger effect = lower value 0.996 | locus YGR252W, strain gcn5, stronger effect = lower value 1.05 | locus YHR013C, strain ard1, stronger effect = lower value 1.03 | locus YHR027C, strain rpn1, stronger effect = lower value 1.01 | locus YHR030C, strain SLT2, stronger effect = lower value 0.99 and 0.965 | locus YHR079C, strain IRE1 (second series), stronger effect = lower value 0.966 | locus YHR079C, strain IRE1, stronger effect = lower value 0.966 | locus YHR094C, strain hxt1, stronger effect = lower value 0.974 | locus YHR129C, strain ARP1, stronger effect = lower value 0.998 | locus YHR142W, strain chs7, stronger effect = lower value 1.02 | locus YHR200W, strain rpn10, stronger effect = lower value 0.98 | locus YIL066C, strain RNR3, stronger effect = lower value 0.992 | locus YIL073C, strain SPO22, stronger effect = lower value 0.942 | locus YIL125W, strain kgd1, stronger effect = lower value 0.975 | locus YIR030C, strain dcg1, stronger effect = lower value 0.98 | locus YJL092W, strain hpr5, stronger effect = lower value 1.02 | locus YJL095W, strain BCK1 (second series), stronger effect = lower value 1.01 | locus YJL095W, strain BCK1, stronger effect = lower value 1.01 and 0.962 | locus YJL115W, strain asf1, stronger effect = lower value 1.02 | locus YJL129C, strain trk1, stronger effect = lower value 0.99 | locus YJL134W, strain LCB3, stronger effect = lower value 0.991 | locus YJL154C, strain vps35, stronger effect = lower value 1.01 | locus YJL164C, strain tpk1, stronger effect = lower value 1 | locus YJL166W, strain qcr8, stronger effect = lower value 1.02 | locus YJL168C, strain set2, stronger effect = lower value 0.978 | locus YJL187C, strain SWE1 (second series), stronger effect = lower value 0.986 | locus YJL187C, strain SWE1, stronger effect = lower value 1.02 | locus YJR043C, strain POL32, stronger effect = lower value 1 | locus YJR066W, strain TOR1, stronger effect = lower value 0.934
